# A collection of fitness landscapes (doi:10.1016/j.celrep.2020.107928)
# Whole data set: some 81,000 sequences, median “one-hybrid fitness for binding NBS DNA” near -0.1, cut for the highest 2% near 0.36. The entries come from a sample that favours the highest values as a whole.
# B1: Caulobacter ParB omega fusion; a variant is named by its letters at X, in order, B8GW30 (parent)
# chain: MESVVVGEPGMSEGRRGLGRGLSALLGEVDAAPAQAPGEQLGGSREAPIEILQRNPDQPRRTFREEDLEDLSNSIREKGVLQPILVRPSPDTAGEYQIVAGERAWRAAQRAGLKTVPIMVRELDDLAVLEIGIIENVQRADLNVLEEALSYKVLMEKFERTQENIAQTIGKSXSHVANXMRLLXLPDEVQSYLVSGELTAXHARAIAAAADPVALAKQIIEGGLSVRETEALARKAPNLSAGKSKGGRPPRVKDTDTQALESDLSSVLGLDVSIDHRGSTGTLTITYATLEQLDDLCNRLTRGI
# Variants of: B1
# Test: one-hybrid fitness for binding NBS DNA (the Noc-binding site; scaled: cognate 1, non-cognate 0); higher = stronger binding
# Conditions: with NBS DNA site
# Outline: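 Caulobacter ParB libraries with four specificity codons randomised were screened by bacterial one-hybrid selection in the E. coli USO strain, using a HIS3 reporter whose site lies 19 bp from the promoter. Selection ran for 48 hours at 37°C on M9 lacking histidine, with 0.1 mM IPTG and 5 mM 3-AT. Plasmids were Illumina-sequenced before and after selection, three replicate libraries were pooled, and variants with under 10 reads were dropped. Fitness is the log change in each variant's read ratio to wild type, rescaled against the cognate and non-cognate sites.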
row,Variant,one-hybrid fitness for binding NBS DNA
1,ALAT,≤ 0.2
2,THPT,≤ 0.2
3,QTKI,0.468
4,QRKI,0.52
5,QRPI,≤ 0.2
6,QTFI,≤ 0.2
7,QSKI,0.314
8,QCKI,0.405
9,QTVI,≤ 0.2
10,QRVI,≤ 0.2
11,QPKI,≤ 0.2
12,KYRQ,≤ 0.2
13,YRRY,≤ 0.2
14,PRVL,≤ 0.2
15,QQIK,≤ 0.2
16,NLQI,≤ 0.2
17,TNPS,≤ 0.2
18,EPGN,≤ 0.2
19,FANT,≤ 0.2
20,SSVH,≤ 0.2
21,PPVW,≤ 0.2
22,SDIF,≤ 0.2
23,IYDC,≤ 0.2
24,RRGT,0.732

row,Variant,one-hybrid fitness for binding NBS DNA
1,RPET,≤ 0.2
2,RRWM,0.23
3,RRHM,0.294
4,RRET,0.698
5,RRWT,0.824
6,RRGY,0.36
7,RRGK,0.215
8,RRHT,0.755
9,RRHG,0.362
10,RCET,≤ 0.2
11,DEAY,≤ 0.2
12,MGSC,≤ 0.2
13,KCYS,≤ 0.2
14,CWHL,≤ 0.2
15,DVFL,≤ 0.2
16,TRWG,≤ 0.2
17,YWSC,≤ 0.2
18,RRRT,0.786
19,RRLM,0.228
20,DRRT,≤ 0.2
21,RGRT,≤ 0.2
22,RRYT,0.769
23,RRLT,0.761
24,RRQT,0.752

row,Variant,one-hybrid fitness for binding NBS DNA
1,RRQM,0.273
2,RRQQ,0.268
3,RFLT,≤ 0.2
4,TAWR,≤ 0.2
5,RMPQ,≤ 0.2
6,CKWG,≤ 0.2
7,MIPG,≤ 0.2
8,HFNT,≤ 0.2
9,GLSP,≤ 0.2
10,RACT,0.334
11,RPDT,≤ 0.2
12,RRSQ,0.284
13,RRSC,0.291
14,RRNQ,0.313
15,RRCT,0.77
16,RRNK,0.274
17,RRST,0.776
18,RRNT,0.785
19,RFCT,≤ 0.2
20,RRDT,0.755
21,KAAL,≤ 0.2
22,VLTL,≤ 0.2
23,LFQI,≤ 0.2
24,MRVN,≤ 0.2

row,Variant,one-hybrid fitness for binding NBS DNA
1,PPII,≤ 0.2
2,YTPG,≤ 0.2
3,RTSD,≤ 0.2
4,RTHD,≤ 0.2
5,RTDS,0.219
6,RTLS,0.381
7,RTHS,0.54
8,RTSS,0.475
9,RTND,≤ 0.2
10,RTLD,≤ 0.2
11,RTLN,≤ 0.2
12,RTNS,0.534
13,RTHH,0.262
14,RTSN,≤ 0.2
15,HINT,≤ 0.2
16,HQTT,≤ 0.2
17,ITQC,≤ 0.2
18,IHSS,≤ 0.2
19,SNIS,≤ 0.2
20,KRCM,≤ 0.2
21,FKNS,≤ 0.2
22,RTRH,0.536
23,RTWS,0.349
24,RTRS,0.651

row,Variant,one-hybrid fitness for binding NBS DNA
1,RTYH,≤ 0.2
2,RTRN,0.277
3,RTDH,≤ 0.2
4,RTYS,0.491
5,RTIS,0.34
6,RTRP,≤ 0.2
7,IPNR,≤ 0.2
8,PSAG,≤ 0.2
9,DNSY,≤ 0.2
10,AIGW,≤ 0.2
11,RVNN,≤ 0.2
12,RVND,≤ 0.2
13,RVNR,0.55
14,RVDR,0.213
15,RVDS,≤ 0.2
16,RVNS,0.521
17,RVDT,≤ 0.2
18,RVNP,≤ 0.2
19,RVNT,0.576
20,WHSS,≤ 0.2
21,TLQF,≤ 0.2
22,SSCT,≤ 0.2
23,WSSA,≤ 0.2
24,LTMS,≤ 0.2

row,Variant,one-hybrid fitness for binding NBS DNA
1,PEYD,≤ 0.2
2,YDIF,≤ 0.2
3,YRPY,≤ 0.2
4,RPKC,≤ 0.2
5,RLKC,0.335
6,RSYC,≤ 0.2
7,RCKC,0.37
8,RKPC,≤ 0.2
9,RKVC,≤ 0.2
10,RMYC,≤ 0.2
11,RMKC,0.4
12,RKKC,0.391
13,RSVC,≤ 0.2
14,RMVC,≤ 0.2
15,RSKC,0.382
16,CIWR,≤ 0.2
17,TVCY,≤ 0.2
18,CPRV,≤ 0.2
19,GSGL,≤ 0.2
20,NLCF,≤ 0.2
21,RRSP,≤ 0.2
22,RRSN,0.356
23,RRSH,0.439
24,RCSH,0.203

row,Variant,one-hybrid fitness for binding NBS DNA
1,RRSS,0.643
2,RRSD,≤ 0.2
3,APVD,≤ 0.2
4,VPVL,≤ 0.2
5,EKCM,≤ 0.2
6,GETM,≤ 0.2
7,NDTS,≤ 0.2
8,HEHG,≤ 0.2
9,WING,≤ 0.2
10,QTWK,≤ 0.2
11,QTWR,0.529
12,QSWR,0.365
13,QLWR,0.319
14,QMWD,≤ 0.2
15,QIWR,0.304
16,QMWR,0.403
17,QRWD,≤ 0.2
18,QRWR,0.796
19,QMWS,0.261
20,QTWC,≤ 0.2
21,RLIM,≤ 0.2
22,HKDT,≤ 0.2
23,CTPT,≤ 0.2
24,QQGL,≤ 0.2

row,Variant,one-hybrid fitness for binding NBS DNA
1,TSVS,≤ 0.2
2,LDTG,≤ 0.2
3,DILR,≤ 0.2
4,RKCV,≤ 0.2
5,QAWY,≤ 0.2
6,QPWR,≤ 0.2
7,QKWS,0.33
8,QCWR,0.49
9,QKWD,0.405
10,QAWR,0.348
11,QKWY,≤ 0.2
12,QKWF,≤ 0.2
13,QKWM,≤ 0.2
14,QKWR,0.462
15,RLLS,0.266
16,SITS,≤ 0.2
17,LTLV,≤ 0.2
18,SPPA,≤ 0.2
19,RRRL,0.25
20,RPRH,≤ 0.2
21,RRRE,0.219
22,RREH,0.296
23,RRPH,0.294
24,RRYH,0.436

row,Variant,one-hybrid fitness for binding NBS DNA
1,RCRH,0.46
2,RSRH,0.335
3,RRRH,0.808
4,SHTT,≤ 0.2
5,VASP,≤ 0.2
6,SECF,≤ 0.2
7,NISL,≤ 0.2
8,QYYC,≤ 0.2
9,QYNC,≤ 0.2
10,QYKC,0.371
11,QYDC,≤ 0.2
12,QYRC,0.38
13,QYVC,≤ 0.2
14,MESV,≤ 0.2
15,SGNS,≤ 0.2
16,GITD,≤ 0.2
17,RVSA,≤ 0.2
18,RMCL,≤ 0.2
19,RLCT,0.396
20,RLYT,0.391
21,RMCT,0.366
22,RLCH,≤ 0.2
23,RLPT,≤ 0.2
24,RLGC,≤ 0.2

row,Variant,one-hybrid fitness for binding NBS DNA
1,RLCP,≤ 0.2
2,RLGT,0.389
3,RLGM,≤ 0.2
4,RLLT,0.337
5,RMCF,≤ 0.2
6,APPM,≤ 0.2
7,YKNV,≤ 0.2
8,MWIF,≤ 0.2
9,QMEK,≤ 0.2
10,LNIR,≤ 0.2
11,FVCG,≤ 0.2
12,LKHR,≤ 0.2
13,RLSH,≤ 0.2
14,RLRT,0.657
15,RLHY,≤ 0.2
16,RTCT,0.531
17,RLHN,≤ 0.2
18,RLWT,0.23
19,RLSP,≤ 0.2
20,RLHT,0.437
21,RLIT,0.23
22,RTCC,≤ 0.2
23,RTCK,≤ 0.2
24,RLST,0.46

row,Variant,one-hybrid fitness for binding NBS DNA
1,FWLT,≤ 0.2
2,PFLT,≤ 0.2
3,THKK,≤ 0.2
4,QSNE,≤ 0.2
5,SMHG,≤ 0.2
6,TFYD,≤ 0.2
7,RLDT,≤ 0.2
8,RCCT,0.39
9,RLKT,0.644
10,RLQD,≤ 0.2
11,RLVT,0.236
12,RPCT,≤ 0.2
13,RSCT,0.281
14,RLQN,≤ 0.2
15,RLKP,≤ 0.2
16,RLNT,0.528
17,RLQT,0.462
18,RLNH,0.201
19,KERP,≤ 0.2
20,SPFL,≤ 0.2
21,PQIR,≤ 0.2
22,QSHW,≤ 0.2
23,AERM,≤ 0.2
24,QSMR,0.456

row,Variant,one-hybrid fitness for binding NBS DNA
1,QAMN,≤ 0.2
2,QSMN,≤ 0.2
3,QTMR,0.656
4,QTMY,0.232
5,EMMS,≤ 0.2
6,QAMH,0.219
7,EMMN,≤ 0.2
8,EMMK,0.405
9,QSMH,≤ 0.2
10,QAMR,0.45
11,QTMC,≤ 0.2
12,LIRV,≤ 0.2
13,RMDQ,≤ 0.2
14,VSTS,≤ 0.2
15,CNRT,≤ 0.2
16,IWRR,≤ 0.2
17,PMRP,≤ 0.2
18,TVTG,≤ 0.2
19,HFAM,≤ 0.2
20,DPVR,≤ 0.2
21,CHNI,≤ 0.2
22,QMMD,≤ 0.2
23,QIMR,0.348
24,QRMM,0.334

row,Variant,one-hybrid fitness for binding NBS DNA
1,QRMF,0.25
2,QRMR,0.971
3,QCMR,0.589
4,QMML,≤ 0.2
5,QKMR,0.51
6,QPMR,≤ 0.2
7,QKMK,≤ 0.2
8,QMMR,0.523
9,QKMC,≤ 0.2
10,TRYK,≤ 0.2
11,DMET,≤ 0.2
12,PFSA,≤ 0.2
13,KETI,≤ 0.2
14,TMKT,≤ 0.2
15,FTAV,≤ 0.2
16,TYAQ,≤ 0.2
17,DFDS,≤ 0.2
18,QLMD,≤ 0.2
19,QHMD,≤ 0.2
20,QLMR,0.437
21,QLMP,≤ 0.2
22,QHMH,≤ 0.2
23,QHMR,0.512
